Sampled rows, rich in hits. Any-hit rate of the full collection: about 3.4%.
hgDAF-12 ag = hgDAF-12 agonism, primary luciferase screen. hit rate 1.8% among 370,000. HEK293 GAL4-hgDAF12 UAS-luciferase reporter, agonist luminescence; normalized to butyrate control. activation, % at 6.8 µM. AID 687014;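 active = activation above a cutoff set at the mean of all screened compounds plus 3 SD, cut at about 10% in these data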
hcDAF12 agonist = H. contortus DAF-12 activation, primary screen; HEK293 hcDAF-12 lit1-tk-luc reporter, luminescence; 0% DMSO, 100% Δ7-dafachronic acid; activation, % at 6.8 µM; AID 652067; hit rate 1.4% among 370,000;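 active = activation above the mean of all tested compounds plus 3 SD, cut at about 5.5% in these data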
NF-kB neuron act = raises NF-kB expression in human neuronal cells. NF-kB reporter expression; hits give high values. fold change at 12.5 µM. hit rate 1.6% among 190,000. AID 1239; in the data active = fold change above about 3.3
APP 5'UTR act = activates APP 5'UTR luciferase reporter; activation, % at 2 µM; hit rate 1% among 190,000; AID 1276; SH-SY5Y APP 5'UTR luciferase reporter, luminescence; zero percent = DMSO vehicle wells;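 active = activation above a set limit, based on mean plus 3 SD of controls, cut at about 140% in these data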
ssDAF-12 act = S. stercoralis DAF-12 activation, primary screen; HEK293 ssDAF-12/GRIP1 lit1-tk-luc reporter, luminescence; % of 3 µM dafachronic acid response; activation, % at 6.8 µM; hit rate 1% among 370,000;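 active = activation above the mean over all tested compounds plus 3 SD, cut at about 0.9% in these data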
hgDAF12 ag = hgDAF-12 agonism, confirmation assay. hit rate 80% among 3,300. AID 743050. HEK293 GAL4-hgDAF12 luciferase reporter, agonist mode; percent of butyrate response. activation, % at 6.8 µM. shares compounds with hgDAF-12 ag;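 active = mean activation over triplicate wells above the hit cutoff derived from the earlier primary screen, cut at about 11% in these data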
LXR ag 2 = LXR-beta agonism as DAF-12 counter-screen | shares compounds with hgDAF-12 ag | HEK293 Gal4-LXR luciferase reporter, 24 h | activation, % at 6.8 µM | 3,300 tested, under 10 active | AID 743051;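 active = mean activation of the triplicate above a set limit carried over from the primary screen, none filed active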
Target sequence (P55055 whole entry, looked up, the tested form may be a part): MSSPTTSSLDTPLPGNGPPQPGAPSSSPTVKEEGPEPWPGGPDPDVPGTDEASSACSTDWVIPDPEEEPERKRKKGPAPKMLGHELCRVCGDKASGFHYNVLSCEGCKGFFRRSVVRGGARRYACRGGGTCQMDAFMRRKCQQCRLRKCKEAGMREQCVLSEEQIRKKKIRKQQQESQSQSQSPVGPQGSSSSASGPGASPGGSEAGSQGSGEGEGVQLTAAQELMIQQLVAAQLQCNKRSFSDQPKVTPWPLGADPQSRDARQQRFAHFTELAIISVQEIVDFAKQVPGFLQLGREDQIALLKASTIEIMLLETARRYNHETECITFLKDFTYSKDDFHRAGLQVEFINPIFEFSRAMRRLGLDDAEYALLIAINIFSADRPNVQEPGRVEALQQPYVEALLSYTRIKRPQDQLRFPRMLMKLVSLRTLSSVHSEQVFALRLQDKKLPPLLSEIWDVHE
Each line names hits and unclear results; the compound was inactive in the other large screens (follow-up assays come after a bar, where shown).

Cn1c(=O)c(C(=O)c2ccccc2)nc2ccccc21	none
Cc1cc2nc(N3C(=O)CNC3=S)sc2cc1C	hgDAF-12 ag 17, ssDAF-12 act 1.0 | hgDAF12 ag 13 | LXR ag 2 inactive
CCNC(=S)Nc1ccc(-c2nc3ccccc3[nH]2)cc1	hgDAF-12 ag 14.1 | hgDAF12 ag 16.9 | LXR ag 2 inactive
O=C(Nc1ncccc1O)c1ccc(OCC2CCCO2)cc1 (configuration not stated)	hgDAF-12 ag 27.7 (no result: NF-kB neuron act, APP 5'UTR act) | hgDAF12 ag 26.9 | LXR ag 2 inactive
O=C(CCc1ccccc1)N[C@H]1[C@@H](OC(=O)c2ccco2)CCC[C@]12C(=O)N(Cc1ccccc1)c1ccccc12	none (no result: NF-kB neuron act, APP 5'UTR act)
COc1ccc(CCNC(=O)c2cc(-c3ccco3)on2)cc1OC	hgDAF-12 ag 14, NF-kB neuron act 4.5 | hgDAF12 ag 11 | LXR ag 2 inactive
COCCNC(=O)c1ccc2ccccc2n1	none
O=C(N/N=C/c1ccccn1)c1cc(-c2ccc3ccccc3c2)n[nH]1	hgDAF-12 ag 22 | hgDAF12 ag inactive | LXR ag 2 inactive
Cc1ccc2nc(-c3ccc(NC(=O)CSc4nccc(=O)[nH]4)cc3)sc2c1	hgDAF-12 ag 13.9, APP 5'UTR act 143.8 | hgDAF12 ag 12.2 | LXR ag 2 inactive
Cc1ccc(/C=N/NC(=O)c2ccccn2)s1	hgDAF-12 ag 15.3 | hgDAF12 ag 14.0 | LXR ag 2 inactive
CCC(=O)NCC[C@@H]1CCc2ccc3c(c21)CCO3	none (no result: NF-kB neuron act, APP 5'UTR act)
COc1ccc(-c2cn3c(C)c(C(=O)NC(C)C)sc3n2)cc1	none
CC(=O)Nc1ccc(NC2=CC(=O)c3ccccc3C2=O)cc1	none (no result: NF-kB neuron act, APP 5'UTR act)
O=C(CSc1ccccc1)Nc1ccc(-c2nc3ccccc3[nH]2)cc1	hgDAF-12 ag 15.8 | hgDAF12 ag 12.6 | LXR ag 2 inactive
C#CCNC(=O)C[C@H]1C[C@@]2(C(=O)OC)C(=C[C@H](C(C)C)O[C@@H]2C2CC2)N(Cc2cccc3ccccc23)C1=O	none (no result: NF-kB neuron act, APP 5'UTR act)
CCC(/C=N/NC(=O)c1ccccc1F)CC	hgDAF-12 ag 17.9 | hgDAF12 ag inactive | LXR ag 2 inactive
CCC(=O)Nc1cccc(NC(=S)NC(=O)c2cc3ccccc3o2)c1	hgDAF-12 ag 16, APP 5'UTR act 153 | hgDAF12 ag 22 | LXR ag 2 inactive
O=C(Nc1cccc(F)c1)OCCCN1CCC2(CCC(c3ccccc3)CC2)C1 (configuration not stated)	none (no result: NF-kB neuron act, APP 5'UTR act)
O=C(NCCc1ccccc1)c1ccc(-c2cccnc2)c2ccoc12	hgDAF-12 ag 14 (no result: NF-kB neuron act, APP 5'UTR act) | hgDAF12 ag 11 | LXR ag 2 inactive
COCCCN1C(=O)[C@H](CC(=O)N2CCCC2)[C@]2(C(=O)OC)CCCCC=C12	none (no result: NF-kB neuron act, APP 5'UTR act)
COc1ccc(-c2nnc(SCC(=O)Nc3cccc4ccccc34)n2Cc2ccco2)cc1	none (no result: NF-kB neuron act, APP 5'UTR act)
O=C(O)c1cc(-c2cccs2)[nH]n1	hgDAF-12 ag 15.2 | hgDAF12 ag inactive | LXR ag 2 inactive
COc1ccc2cc(CCNC(=O)c3cccs3)c(=O)[nH]c2c1	hgDAF-12 ag 15.4, NF-kB neuron act 6.07 | hgDAF12 ag 11.4 | LXR ag 2 inactive
O=S1(=O)c2ccc(N3CC[C@@H](O)C3)cc2OCCCN1C1CC1	none (no result: NF-kB neuron act, APP 5'UTR act)
CC1=C(C(=O)OCC2CCCO2)C(c2coc3ccc(Cl)cc3c2=O)C2=C(CCCC2=O)N1 (configuration not stated)	none
Cc1ccc(/C=C\c2nccc3c2[nH]c2ccccc23)cc1	hgDAF-12 ag 15 | hgDAF12 ag inactive | LXR ag 2 inactive
Cc1cccc(NCc2nnc(-c3ccccc3)o2)c1C	none
Cc1cccc(C(=O)NC2=NCCS2)c1	hgDAF-12 ag 18, NF-kB neuron act 3.3, APP 5'UTR act 139, ssDAF-12 act 1.2 | hgDAF12 ag 14 | LXR ag 2 inactive
CCN(CC)c1ccc(NC(=O)c2ccccc2F)cc1	hgDAF-12 ag 14.1, hcDAF12 agonist 5.6, NF-kB neuron act 6.08 | hgDAF12 ag 21.1 | LXR ag 2 inactive
COc1ccc(C(=O)N/N=C/c2ccccn2)cc1	hgDAF-12 ag 13 (no result: NF-kB neuron act, APP 5'UTR act) | hgDAF12 ag 13 | LXR ag 2 inactive
COC(=O)[C@]1(Cc2ccccc2)N[C@H](CN(C)C(=O)Nc2ccc(C(F)(F)F)cc2)[C@@H]2C(=O)N(Cc3ccccc3)C(=O)[C@@H]21	none (no result: NF-kB neuron act, APP 5'UTR act)
CCCCNC(=O)C[C@H]1C[C@@]2(C(=O)OC)C(=C[C@H](C(C)(C)C)O[C@@H]2C)N(Cc2ccco2)C1=O	none (no result: NF-kB neuron act, APP 5'UTR act)
CN1[C@H](Cc2ccccc2)COc2cc(N3CCCC3)ccc2S1(=O)=O	none (no result: NF-kB neuron act, APP 5'UTR act)
CCN(CC)c1ccc2cc(C(=O)Nc3ccccn3)c(=O)oc2c1	hgDAF-12 ag 14.3, NF-kB neuron act 3.58 | hgDAF12 ag 17.5 | LXR ag 2 inactive
O=C(Nc1c(-c2ccc(F)c(F)c2)nc2ncccn12)C1CC1	none (no result: NF-kB neuron act, APP 5'UTR act)
Cc1ccc(S(=O)(=O)Nc2ccccc2[N+](=O)[O-])cc1	hgDAF-12 ag 27.8 (no result: NF-kB neuron act, APP 5'UTR act) | hgDAF12 ag inactive | LXR ag 2 inactive
CCOCC(=O)NC(=O)N1C[C@H]2CON(C)[C@H]2C[C@H]1c1ccc(OC)cc1	none (no result: NF-kB neuron act, APP 5'UTR act)
CCOc1cccc(-c2nnc(SCC(=O)Nc3ccc4c(c3)OCO4)n2N)c1	none (no result: NF-kB neuron act, APP 5'UTR act)
Cc1cccc(-c2nc(N)nc(N)n2)c1	none (no result: NF-kB neuron act, APP 5'UTR act)
COc1ccc(S[C@]2(C(=O)N3CCCC3)CC(=O)N(C(=O)CCc3ccccc3)[C@@H]2c2ccc(OC)cc2)cc1	none (no result: NF-kB neuron act, APP 5'UTR act)
CN(C)c1ccc(C=Cc2ccnc3ccccc23)cc1N	hgDAF-12 ag 17.5 (no result: NF-kB neuron act, APP 5'UTR act) | hgDAF12 ag inactive | LXR ag 2 inactive
O=C(NCCSc1ccccn1)c1ccc(Cl)cc1Cl	hgDAF-12 ag 15.2, NF-kB neuron act 4.55 | hgDAF12 ag 18.3 | LXR ag 2 inactive
COc1ccccc1C(=O)NC1CCCCN(Cc2ccccc2C)C1=O (configuration not stated)	none (no result: NF-kB neuron act, APP 5'UTR act)
CC(=O)Oc1cc2c(s1)CCN(C(C(=O)C1CC1)c1ccccc1F)C2 (configuration not stated)	none (no result: NF-kB neuron act, APP 5'UTR act)
CCOC(=O)Nc1ccc2c(c1)N(C(=O)CCN1CCN3CCCC3C1)c1ccccc1CC2 (configuration not stated)	none
CCOC(=O)CSc1nnc2c3ccccc3n(C)c2n1	none (no result: NF-kB neuron act, APP 5'UTR act)
CC(C)CN1C(=O)C[C@@]2(C(=O)N(C)c3ccc(NS(=O)(=O)c4ccc(F)cc4)cc32)C1c1ccccc1 (some centres not stated)	none (no result: NF-kB neuron act, APP 5'UTR act)
Clc1ccc(OCc2nc3ccccc3[nH]2)cc1	hgDAF-12 ag 23, APP 5'UTR act 184 (no result: NF-kB neuron act) | hgDAF12 ag inactive | LXR ag 2 inactive

High-throughput results from PubChem.
